Columns and labels:
Details in all cases: treatment time: 24 h
A549-ACTB-RAB5A [1] = experiment: lowest phenotypically active concentration; higher = less potent
Procedure, shortened: (§1)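 Four wells per concentration (0.3, 1, 3 or 9 µM) were treated for 24 h in each of fifteen gene-edited reporter lines from A549, HepG2 and WPMY1 cells, then imaged live. After normalising live-cell features to solvent control wells, deviation was defined as ≥3 of 4 wells lying past the 95th percentile of control Euclidean distances. Reproducibility was defined as a median replicate Pearson correlation above the 95th percentile of non-replicates. Both had to hold for phenotypic activity.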

A549-CANX-COX4 [2] = experiment: as above
Procedure, shortened: as §1

A549-GM130-SQSTM1 [3] = experiment: as above
Procedure, shortened: as §1

A549-TP53BP1-CLTA [4] = experiment: as above
Procedure, shortened: as §1

A549-TUBA1B-RELA [5] = experiment: as above
Procedure, shortened: as §1

A549-ACTB-RAB5A [6] = experiment: phenotypically active (imaging signature differs from DMSO and reproducible) at any of 0.3-9 uM (binary (1 = active, 0 = inactive)); higher = active
Procedure, shortened: as §1

A549-CANX-COX4 [7] = experiment: as above
Procedure, shortened: as §1

A549-GM130-SQSTM1 [8] = experiment: as above
Procedure, shortened: as §1

A549-TP53BP1-CLTA [9] = experiment: as above
Procedure, shortened: as §1

A549-TUBA1B-RELA [10] = experiment: as above
Procedure, shortened: as §1

HepG2-ACTB-RAB5A = experiment: as above
Procedure, shortened: as §1

HepG2-CANX-COX4 = experiment: as above
Procedure, shortened: as §1

HepG2-GM130-SQSTM1 = experiment: as above
Procedure, shortened: as §1

HepG2-TP53BP1-CLTA = experiment: as above
Procedure, shortened: as §1

HepG2-TUBA1B-RELA = experiment: as above
Procedure, shortened: as §1

WPMY1-ACTB-RAB5A = experiment: as above
Procedure, shortened: as §1

WPMY1-CANX-COX4 = experiment: as above
Procedure, shortened: as §1

WPMY1-GM130-SQSTM1 = experiment: as above
Procedure, shortened: as §1

WPMY1-TP53BP1-CLTA = experiment: as above
Procedure, shortened: as §1

WPMY1-TUBA1B-RELA = experiment: as above
Procedure, shortened: as §1

| SMILES | lowest phenotypically active concentration (A549-ACTB-RAB5A [1]) [µM] | lowest phenotypically active concentration (A549-CANX-COX4 [2]) [µM] | lowest phenotypically active concentration (A549-GM130-SQSTM1 [3]) [µM] | lowest phenotypically active concentration (A549-TP53BP1-CLTA [4]) [µM] | lowest phenotypically active concentration (A549-TUBA1B-RELA [5]) [µM] | phenotypically active (A549-ACTB-RAB5A [6]) | phenotypically active (A549-CANX-COX4 [7]) | phenotypically active (A549-GM130-SQSTM1 [8]) | phenotypically active (A549-TP53BP1-CLTA [9]) | phenotypically active (A549-TUBA1B-RELA [10]) | phenotypically active (HepG2-ACTB-RAB5A) | phenotypically active (HepG2-CANX-COX4) | phenotypically active (HepG2-GM130-SQSTM1) | phenotypically active (HepG2-TP53BP1-CLTA) | phenotypically active (HepG2-TUBA1B-RELA) | phenotypically active (WPMY1-ACTB-RAB5A) | phenotypically active (WPMY1-CANX-COX4) | phenotypically active (WPMY1-GM130-SQSTM1) | phenotypically active (WPMY1-TP53BP1-CLTA) | phenotypically active (WPMY1-TUBA1B-RELA) |
| --- | --- | --- | --- | --- | --- | --- | --- | --- | --- | --- | --- | --- | --- | --- | --- | --- | --- | --- | --- | --- |
| CC[C@@H]1C(=O)N(C)c2cnc(Nc3ccc(C(=O)NC4CCN(C)CC4)cc3OC)nc2N1C1CCCC1 | ≤ 0.3 | ≤ 0.3 | 1 | ≤ 0.3 | ≤ 0.3 | 1 (active) | 1 (active) | 1 (active) | 1 (active) | 1 (active) | 1 (active) | 1 (active) | 1 (active) | 1 (active) | 1 (active) | 1 (active) | 1 (active) | 1 (active) | 1 (active) | 1 (active) |
| COc1cc(OC2CCN(C)CC2)ccc1Nc1ncc2c(n1)n(C1CCCC1)c(=O)n2C | 3 | 3 | 3 | 3 | 3 | 1 (active) | 1 (active) | 1 (active) | 1 (active) | 1 (active) | 1 (active) | 1 (active) | 1 (active) | 1 (active) | 1 (active) | 1 (active) | 1 (active) | 1 (active) | 1 (active) | 1 (active) |

Source: the supplement of paper PMC7411054
